From PubChem BioAssay AID795 (NMMLSC, 2007)
Out of some 24,000 compounds screened, about 130 (0.54%) were called active. What follows is part of a selection rich in actives, with near analogues and random picks from the rest. Unmarked numbers belong to inactive results.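 The calls were made as follows: active = side scatter shift above 30%; inactive = the rest.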 Square brackets hold non-standard residues; d marks the D form. Peptide text beside a SMILES is read from it. ξ: configuration not given here. ξV = CC(C)C(N)C(=O)O

Experiment: activators of LNCaP prostate cell differentiation, primary screen, flow cytometry side scatter (AID 795);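 also: androgen-responsive LNCaP prostate cancer cells in charcoal-stripped serum medium; percent of cells past a gate set so DMSO wells show 10% shift; higher shift means more granular cells and more differentiation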
Details: 4 d, at 10 µM, hits give high values

SMILES	side scatter shift
O=C(NCc1cccnc1)c1ccc(CS(=O)(=O)c2ccc(Br)cc2)o1	4%
COc1ccc(CCNC(=O)CSc2nnc(CNC(=O)c3cccs3)o2)cc1OC	10%
COc1ccc(C2C3=C(OC(C)=O)c4ccccc4C3=Nc3c2c(=O)n(C)c(=O)n3C)cc1 (centres undefined)	13%
Cc1ccc(-c2nc(CS(=O)CC(=O)NC3CCCC3)c(C)o2)cc1 (centres undefined)	7%
COc1ccc(N2C(=O)C3CCCN3C2c2cccs2)cc1 (centres undefined)	9%
CC(NC(=O)c1ccc(Cl)cc1)C(=O)N1CCCCC1 (centres undefined)	5%
Cn1c(=O)cc(OCCCC(=O)N2CCN(Cc3ccc4c(c3)OCO4)CC2)c2ccccc21	12%
CCOC(=O)N1CCC(NC(=O)c2cnn3ccccc23)CC1	2%
CCOC(=O)Nc1ccccc1N1C(=O)c2ccccc2C1=O	8%
COc1ccc(OC)c(NC(=O)CC(Cc2ccccc2OC)C(=O)O)c1 (centres undefined)	15%
Cc1noc(C)c1S(=O)(=O)N1CCCC(C(=O)Nc2nccs2)C1 (centres undefined)	13%
Cn1c(CNC(=O)C(C)(C)C)nc2ccccc21	3%
O=C(CCn1c(=S)[nH]c2ccccc2c1=O)NCCCN1CCCC1=O	6%
O=C(CSc1nc2ncccc2[nH]1)Nc1ccc2c(c1)OCCO2	3%
CCOC(=O)c1nc(-c2ccc3c(c2)OCO3)[nH]c1C	7%
Cc1cc(C(=O)NCCCc2ccccc2)no1	4%
O=C1CSC(c2cccc(F)c2)N1c1ccccc1F (centres undefined)	8%
Cc1c(NC(=O)C(C)OC(=O)c2cc3c4ccccc4n(C)c3s2)c(=O)n(-c2ccccc2)n1C (centres undefined)	7%
O=C1N=C(N2CCOCC2)CS1	16%
CCOC(=O)N1CCC(Nc2c(NCCN3CCN(c4cccc(Cl)c4)CC3)c(=O)c2=O)CC1	16%
COc1cccc(OCC(=O)Nc2ccccc2C(N)=O)c1	9%
O=C(Cn1c(=O)n(Cc2ccco2)c(=O)c2ccccc21)NCC1CCCO1 (centres undefined)	3%
Cn1c(=O)cc(SCC(=O)N2CCCC2)c2cc(Cl)ccc21	9%
CC1(C)CN=C(N2CCN(c3ncnc4sc5c(c34)CCCC5)CC2)S1	4%
Cc1ccc(S(=O)(=O)N2CCCC2CO)cc1 (centres undefined)	16%

SMILES	side scatter shift
Cc1cc(C)nc(NC2=NCC(=O)N2c2ccc(Cl)cc2)n1	5%
O=C(NCCCN1CCOCC1)c1cc(-c2ccc(Cl)cc2)on1	8%
Fc1ccc2nc(Nc3nc4c(s3)CCCC4)sc2c1	11%
CCCCOC(=O)NCN1C(=O)C2C3C=CC(C3)C2C1=O (centres undefined)	11%
COc1ccc(OC)c(CNC(=O)CCc2nc(-c3cccs3)no2)c1	12%
CCOc1ccccc1NC(=O)c1cc(S(=O)(=O)N2CCC3(CC2)OCCO3)ccc1F	7%
Nc1ccc(-n2nncc2-c2ccco2)cc1	2%
CCOC(=O)C1CCN(C(=O)CSc2cc(=O)n(C)c3ccccc23)CC1	8%
CC1Cc2nc(SCC(=O)Nc3ccccc3F)n(C)c(=O)c2S1 (centres undefined)	7%
O=C(COC(=O)C12CC3CC(CC(C3)C1)C2)NCc1ccco1	12%
O=C(CSc1nc2[nH]ncc2c(=O)n1-c1ccccc1)N1CCCc2ccccc21	5%
CC(C)n1c(NCc2c[nH]c3ccccc23)nc2ccccc21	14%
Cn1c(=O)c2c(nc(N3CCCCCC3)n2CC(=O)c2ccc(Br)cc2)n(C)c1=O	21%
O=C(NCCc1ccc(Cl)cc1)C1CC(=O)N(C2CCCCC2)C1 (centres undefined)	24%
O=C(CCCn1c(SCC(=O)c2ccc(F)cc2)nc2ccccc2c1=O)NCc1ccco1	8%
O=C(NCCN1CCOCC1)c1ccc2c(c1)ncn2C1CCCC1	8%
O=C(CC(Cc1ccccc1)C(=O)O)NCCc1ccc2c(c1)OCO2 (centres undefined)	6%
COc1ccccc1NC(=O)C1=C(C)Nc2ncnn2C1c1ccc(C)o1 (centres undefined)	16%
CCN(CC)CCCNC(=O)c1cc(-c2cccc(Cl)c2)on1	33% (active)
CCCN1Cc2cccc(C(=O)NCc3ccccc3)c2C1=O	9%
CCOC(=O)C1CCCN(C(=O)c2ccc(CS(=O)(=O)c3ccc(Br)cc3)o2)C1 (centres undefined)	8%
O=C1Nc2c(Br)cc(Br)cc2C1(O)N1CCOCC1 (centres undefined)	13%
CSCCC(NC(=O)C1CCC(C)CC1)C(=O)NCc1ccco1 (centres undefined)	3%
c1ccc(CCn2nnnc2CN2CCN(C3CCCC3)CC2)cc1	14%
CCOC(=O)N1CCC(C(N)=O)CC1	12%

SMILES	side scatter shift
CC1CCc2c(sc3c2C2=NS(=O)(=O)CCN2C=N3)C1 (centres undefined)	12%
CC(=O)Nc1cc2ccc(OC(C)=O)cc2oc1=O	10%
CC1=C(C(=O)OC2CCCCC2)C(c2cccnc2)n2ncnc2N1 (centres undefined)	1%
COc1cccc2cc(C(C)N(CCCN3CCOCC3)C(=O)Nc3ccc(Cl)cc3)oc12 (centres undefined)	6%
CCCCc1nccn1CCn1ccnc1CCCC	7%
CCOc1c(OC)cc(C2C(C#N)=C(N)Oc3n[nH]c(-c4ccncc4)c32)cc1OC (centres undefined)	4%
O=C(CCN1C(=O)c2ccncc2C1=O)Nc1ccc2c(c1)OCCO2	13%
O=C(NC1CCCCC1)C1CCCN(S(=O)(=O)c2cccs2)C1 (centres undefined)	4%
CCOC(=O)C1(c2ccccc2)NC(c2ccc(N(C)C)cc2)C2C(=O)N(C)C(=O)C21 (centres undefined)	11%
COc1ccc(OCc2ccc(-c3nc4ccccc4c(=O)n3N)o2)cc1	6%
CC(C)C[C@H](NC(=O)Nc1cccc(C(F)(F)F)c1)C(=O)O	12%
Cc1cc(=O)n(C)c(=O)n1CCCNc1ccccc1	9%
CC1C=CCC2C(=O)N(c3cccc(C(=O)N4CCCCCC4)c3)C(=O)C12 (centres undefined)	3%
CC1(C)CC(O)C(CCC(O)c2ccccc2)C(C)(C)N1 (centres undefined)	5%
COc1cc2ccccc2cc1C(=O)Nc1ccc(S(=O)(=O)Nc2cc(C)on2)cc1	12%
Cc1nc2ccccc2c2oc(C(=O)NCC3CCCO3)cc12 (centres undefined)	11%
CCOC(=O)C1C(=O)C=C(c2ccc(OC)cc2)CC1c1ccco1 (centres undefined)	5%
Cc1ccc(C)c(NC(=O)CSc2nnc(Cc3cccn3C)n2-c2ccc(F)cc2)c1	12%
O=C(OCc1ccccc1F)c1ccc2c(c1)OCCO2	10%
COc1ccccc1-n1cnc2cc(NS(=O)(=O)c3ccccc3)ccc21	11%
Cc1nnc(C)n1/N=C/c1ccc(C(C)C)cc1	18%
Cc1ccc(NC(=O)c2nc[nH]c2C(=O)N2CCCCC2)c(C(=O)c2ccccc2)c1	14%
CC(=O)NC(C(=O)NCC(N)=O)C(C)C (centres undefined) (Ac-[ξV]-Gly-NH2)	7%
OCCNCCCCOc1ccccc1F	7%
O=C(Nn1cnc2ccccc2c1=O)c1ccc(F)cc1Cl	9%

SMILES	side scatter shift
Cc1ccccc1N1CC(c2nc3ccccc3[nH]2)CC1=O (centres undefined)	6%
COc1cc(OC)cc(-c2nc3nc(C)c(CCC(=O)NCc4ccco4)c(C)n3n2)c1	5%
Cn1c(C(=O)NCCCN2CCN(c3cccc(Cl)c3)CC2)cc2c(=O)n(C)c3ccccc3c21	92% (active)
CC1CCCC(C)N1CCCNC(=O)c1cc2c(=O)n(C)c3ccccc3c2n1C (centres undefined)	9%
COc1ccc(-c2nc(CS(=O)CC(=O)N3CCc4ccccc4C3)c(C)o2)cc1 (centres undefined)	11%
CCCC(=O)Nc1cccc(-c2cn3ccsc3n2)c1	3%
COc1nc(Oc2ccc(=O)n(C)n2)nc(N(C)C)n1	10%
O=C(CSc1nnc2ccccn12)c1ccccc1	3%
Nc1c(C(=O)NCc2ccccc2)nnn1Cc1cccc(Cl)c1	24%
Cc1nc2ccc(NC(=O)N3CCC(c4ccccc4)C3)cc2nc1C (centres undefined)	11%
Cc1ccc(S(=O)(=O)n2nc(OC(=O)C(C)(C)C)cc2N)cc1	6%
O=c1ccn(Cc2ccccc2Cl)cc1	3%
Cn1c(=O)cc(OCCCC(=O)N2CCN(c3ccccn3)CC2)c2ccccc21	2%
O=c1cc(O)nc(SCc2ccccc2Cl)[nH]1	7%
COc1cc2[nH]c(=O)n(CCC(=O)NC3CCN(Cc4ccccc4)CC3)c(=O)c2cc1OC	2%
Cc1c2cn[nH]c(=O)c2c(C)n1Cc1ccc(F)cc1	2%
CCOC(=O)c1ccc2[nH]c(C)c(CN3CCN(C)CC3)c(=O)c2c1	10%
O=C(CSC1=Nc2ccccc2C2=NC(c3ccccc3)C(=O)N12)NCC1CCCO1 (centres undefined)	8%
COCCN1C(=O)c2oc3c(C)cc(C)cc3c(=O)c2C1c1cccc(O)c1 (centres undefined)	3%
O=C(COC(=O)c1ccccc1C(=O)c1ccccc1)c1ccco1	7%
O=C(c1ccc(=O)[nH]c1)N(Cc1ccco1)C1(C(=O)NC2CCCCC2)CCCCC1	1%
Cc1ccc(N2CCN(c3ccc(C)cc3)C2c2ccccn2)cc1	16%
CCCSc1nc2c(c(=O)[nH]c(=O)n2C)n1CCc1ccccc1	9%
O=C(Nc1cccnc1)c1noc2c1CCCCC2	12%
